# A selection: hits, their analogues and other compounds. The true share with any hit is near 4%.
# CF NFkB inh: inhibitors of cystic fibrosis induced NF-kB; KKLEB NF-kB-GFP reporter, PAF-induced, GFP fluorescence overnight; inhibition, % at 5 µM; 360,000 compounds, 0.86% hits; AID 588850;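 active = at least 50% inhibition at 5 µM, scaled per plate between neutral and stimulator controls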;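 also: PAF is a Pseudomonas aeruginosa culture filtrate used as stimulus; plate controls were PAF-stimulated DMSO wells for no effect and unstimulated DMSO wells for full effect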
# HIF-2a inh: inhibitors of HIF-2a; 786-0 RCC cells HIF-2a reporter, luciferase luminescence, overnight; inhibition, % at 18.8 µM; 360,000 compounds, 0.72% hits; AID 624352;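 active = inhibition of the luminescence signal of 40% or more relative to plate controls, in a single-dose primary screen at 18.75 µM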
# KKLEB cytotox: reduces viability of KKLEB cystic fibrosis airway cells; 360,000 compounds, 0.36% hits; KKLEB CF airway cells viability, ATPlite luminescence, overnight; hits give low values; cells stimulated with P. aeruginosa culture filtrate; activity change (cytotoxicity), % at 5 µM; AID 602141;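 active = corrected activity change at or below -50% at 5 µM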
# TWEAK Fn14 block: inhibitors of TWEAK-Fn14 interaction signaling | TWEAK-stimulated Fn14 reporter cells, luciferase luminescence, 8 h | inhibition, % at 10 µM | 360,000 compounds, 2% hits; in the data active = inhibition above about 50%
# TROY signal inh: inhibitors of TROY-dependent NF-kB signaling. Q293 LMP1-TROYcd NF-kB luciferase reporter, 4 h. inhibition, % at 10 µM. 360,000 compounds, 0.98% hits;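 active = compounds whose plate-normalised and pattern-corrected inhibition of the luciferase reporter signal at the single screening dose is 50% or more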
# Peg3 prom inh: reduces Peg3 promoter-driven luciferase expression in HeLa. HeLa PEG-Prom luciferase reporter, luminescence, overnight. 360,000 compounds, 1.7% hits. inhibition, % at 20 µM;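 active = inhibition of at least 50% at 20 µM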
# CF NFkB conf: confirmation of cystic fibrosis induced NF-kB inhibitors | AID 602472 | 1,300 compounds, 64% hits | shares compounds with CF NFkB inh | KKLEB CF airway cells, PAF-induced NF-kB-GFP fluorescence, overnight | inhibition, % at 5 µM; in the data active = inhibition above about 40%;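 also: stimulus PAF is a Pseudomonas aeruginosa filtrate and not platelet activating factor; plate controls were DMSO wells with stimulus for no effect and unstimulated DMSO wells for full effect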
# Mdm2-MdmX confirm: Mdm2/MdmX (human) interaction inhibition, confirmed | shares compounds with HIF-2a inh | inhibition, % at 8 µM | SaOS-2 split-luciferase Mdm2/MdmX complementation, luminescence | 740 compounds, 99% hits | AID 504601;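 active = mean inhibition of the luminescence signal across two replicates at or above 26 percent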
# Target sequence (O15151 whole entry, looked up): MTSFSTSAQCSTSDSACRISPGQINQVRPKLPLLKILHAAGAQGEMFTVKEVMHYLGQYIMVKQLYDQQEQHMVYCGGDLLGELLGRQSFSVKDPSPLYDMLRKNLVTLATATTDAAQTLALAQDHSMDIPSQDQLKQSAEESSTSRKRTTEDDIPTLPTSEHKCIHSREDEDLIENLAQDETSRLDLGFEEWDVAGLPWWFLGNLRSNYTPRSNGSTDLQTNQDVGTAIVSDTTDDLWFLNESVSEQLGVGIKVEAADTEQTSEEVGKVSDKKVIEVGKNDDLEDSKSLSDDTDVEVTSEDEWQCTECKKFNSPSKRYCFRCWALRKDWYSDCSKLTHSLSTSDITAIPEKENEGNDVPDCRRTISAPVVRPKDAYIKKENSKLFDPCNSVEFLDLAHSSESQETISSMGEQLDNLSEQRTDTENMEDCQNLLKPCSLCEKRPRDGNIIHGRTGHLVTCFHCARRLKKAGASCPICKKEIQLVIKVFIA
# Target sequence (Q00987 whole entry, looked up): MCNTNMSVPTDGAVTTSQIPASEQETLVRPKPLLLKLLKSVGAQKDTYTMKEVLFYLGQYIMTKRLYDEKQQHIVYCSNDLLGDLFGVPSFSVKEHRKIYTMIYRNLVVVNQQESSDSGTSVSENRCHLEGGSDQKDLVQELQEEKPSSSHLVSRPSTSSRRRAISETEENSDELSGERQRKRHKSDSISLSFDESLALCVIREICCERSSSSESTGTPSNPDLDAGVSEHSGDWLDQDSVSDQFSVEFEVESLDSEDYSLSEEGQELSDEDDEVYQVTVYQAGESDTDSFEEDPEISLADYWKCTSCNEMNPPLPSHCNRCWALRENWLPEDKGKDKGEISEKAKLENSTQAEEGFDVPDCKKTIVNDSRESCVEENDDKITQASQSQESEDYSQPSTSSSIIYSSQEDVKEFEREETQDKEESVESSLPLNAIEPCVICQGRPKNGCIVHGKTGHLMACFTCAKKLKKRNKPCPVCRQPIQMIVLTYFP
# HIF-2a conf: confirmation of HIF-2a inhibitors | shares compounds with HIF-2a inh | 786-0 RCC cells, HIF-2a luciferase reporter luminescence, overnight | inhibition, % at 18.8 µM | 1,800 compounds, 56% hits;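 active = mean inhibition across four replicates of at least 40 percent at the single tested concentration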
# HIF-1a counter: HIF-1a inhibition counter-screen for HIF-2a hits. AID 651589. shares compounds with HIF-2a inh. inhibition, % at 18.8 µM. MiaPaCa-2 HIF-1a luciferase reporter, desferoxamine, overnight. 1,800 compounds, 72% hits;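 active = mean inhibition of the reporter signal across four replicates at the single tested dose of 50% or more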
# Numbers without * were called inactive; nt = not tested or not shown.
SMILES,CF NFkB inh,HIF-2a inh,KKLEB cytotox,TWEAK Fn14 block,TROY signal inh,Peg3 prom inh,HIF-2a conf,HIF-1a counter,others
C=C1C(=O)O[C@@H]2C[C@@H](C)[C@@H]3C4OC4C(=O)[C@@]3(C)[C@@H](O)[C@H]12 (some centres not stated),92*,88*,-46,97*,15,96*,95*,104*,
O=C1NC(=O)C(=Cc2cccc(OCCOc3ccccc3)c2)C(=O)N1,-4,-56,-6,-10,-12,-135,nt,nt,
NC(=Nc1ccccc1)NN=Cc1c[nH]c2ccccc12,67*,-14,-45,-2,4,33,nt,nt,CF NFkB conf=55*
COC(=O)C1=C(c2cccc(C#N)c2)C[C@@H]2CC[C@H]1N2C(=O)N1CCC(C)CC1,6,0,0,-9,-26,10,nt,nt,
CCOC(=O)[C@]12Cc3ccc(C)cc3[C@H]1N(C1CCCCC1)C(=O)c1cc(OC)ccc12,nt,95*,nt,101*,48,nt,99*,106*,
COc1cc(/C=C/[N+](=O)[O-])ccc1OC(=O)c1cccnc1,34,42*,1,47,66*,88*,54*,45,
O=C(COC(=O)c1cc(Br)cc(Br)c1O)NC12CC3CC(CC(C3)C1)C2,27,2,-17,-1,25,23,nt,nt,
C=C1C(=O)O[C@H]2C[C@@H](C)[C@@H]3C=CC(=O)[C@@]3(C)C[C@H]12,nt,nt,nt,nt,nt,nt,nt,nt,Mdm2-MdmX confirm=103*
COc1ccc(C(c2nnnn2-c2ccc(OC)cc2)N2CCC(n3c(=O)[nH]c4ccccc43)CC2)cc1 (configuration not stated),92*,-20,-39,38,17,68*,nt,nt,CF NFkB conf=90*
C=C1C(=O)O[C@H]2[C@H]1[C@H](OC(=O)CC(=O)O[C@@H]1C[C@@H](C)[C@@H]3C=CC(=O)[C@@]3(C)[C@H]3OC(=O)C(=C)[C@H]13)C[C@@H](C)[C@H]1C=CC(=O)[C@]12C,47,-3,-8,17,-15,22,nt,nt,
CC[C@H](C)[C@@H]1NC(=O)CNC(=O)c2csc(n2)[C@H](C(C)(C)O)OC(=O)C(C)(C)[C@H](CCCC(C)(Cl)Cl)OC(=O)c2csc1n2,83*,42*,-91*,-25,46,65*,44*,88*,
COc1ccc(Oc2cc(NC(=O)c3nn(C)cc3[N+](=O)[O-])cc([N+](=O)[O-])c2)cc1,59*,94*,-42,25,-9,104*,nt,nt,CF NFkB conf=108*;Mdm2-MdmX confirm=84*
O=C1CCC2(O)C3Cc4ccc(O)c5c4C2(CCN3Cc2ccoc2)C1O5 (configuration not stated),-22,-2,10,-23,-10,-7,nt,nt,
CN1CCN(CCOC2c3ccccc3CSc3ccc(Cl)cc32)CC1 (configuration not stated),28,-4,-14,-12,13,25,nt,nt,
CNCC(O)c1cccc(OC(=O)c2ccccc2C)c1 (configuration not stated),0,10,2,6,0,2,nt,nt,
CSCCC(c1nnnn1C1CCCCC1)N1CCC(n2c(=O)[nH]c3ccccc32)CC1 (configuration not stated),33,-15,2,15,13,46,nt,nt,
O=c1[nH]c2ccccc2n1C1CCN(C(c2cc3ccccc3o2)c2nnnn2-c2ccc3c(c2)OCCO3)CC1 (configuration not stated),80*,-3,-35,78*,67*,98*,nt,nt,CF NFkB conf=106*
CC(C)(C)N1CC(C(=O)c2ccccc2)C1c1ccccc1 (configuration not stated),-2,2,11,-1,-7,2,nt,nt,
CN(C)CC(C(=O)Cc1ccccc1)c1ccccc1 (configuration not stated),59*,97*,-40,44,-33,101*,22,106*,CF NFkB conf=-41
COc1cc2c(cc1OC)CN(c1ccc([N+](=O)[O-])c(C(F)(F)F)c1)CC2,-12,46*,-9,74*,19,27,-12,36,
CCOC(=O)c1cnc(SCc2ccc(Cl)c(Cl)c2)nc1N1CC1,67*,-12,-41,-1,11,31,nt,nt,CF NFkB conf=38
CCCCCN1C(=O)c2cc(OC)ccc2[C@@]2(C(=O)OCC)Cc3cc(OC)ccc3[C@@H]12,nt,81*,nt,62*,36,nt,92*,106*,
COC(=O)C12CCc3c(ccc4cc(OC)ccc34)C1=CC(=O)C2 (configuration not stated),-3,-7,-6,-8,10,6,nt,nt,
CCOC(=O)[C@]12Cc3c(cc(OC)c(OC)c3OC)[C@H]1N(C1CCCCC1)C(=O)c1ccccc12,nt,76*,nt,48,45,nt,90*,105*,
C=C1C(=O)OC2C1CCC(C)C1(O)C=CC(=O)C21C (configuration not stated),50,47*,-14,66*,-17,106*,13,99*,
SMILES,CF NFkB inh,HIF-2a inh,KKLEB cytotox,TWEAK Fn14 block,TROY signal inh,Peg3 prom inh,HIF-2a conf,HIF-1a counter,others
Cc1cccc(OP(=O)(NCc2ccccc2)Oc2cccc(C)c2)c1,6,68*,-10,38,16,34,0,80*,
C=C1C(=O)[C@@]23C[C@H]4[C@@H]5[C@@]6(C)CCC[C@@]57[C@@H]2[C@@H](O)[C@@H]1C[C@H]3[C@H]7N4C6,74*,69*,2,50,16,93*,nt,nt,Mdm2-MdmX confirm=101*
CCNC(=O)[C@H]1O[C@@H](n2cnc3c(N)ncnc32)[C@H](O)[C@@H]1O,-10,6,-4,-38,0,-4,nt,nt,
CC(=O)C1CCC2C3CCC4CC(O)CCC4(C)C3CCC12C (configuration not stated),-10,13,18,-28,0,10,nt,nt,
CNc1cc(Cl)c2nonc2c1[N+](=O)[O-],84*,95*,-46,-2,89*,107*,93*,106*,CF NFkB conf=29
CO[C@H]1C=CCCC=CC(=O)O[C@H]([C@H](C)C(=O)CCCC2CC(=O)NC(=O)C2)C(C)=C[C@@H](C)[C@@H]1O,nt,37,nt,-8,-5,nt,nt,nt,
CCOP(=O)(NC(C)C)Oc1ccc(SC)c(C)c1 (configuration not stated),11,12,1,1,-7,9,nt,nt,
C[C@@H]1CN([C@@H](C)CO)C(=O)CCCn2nncc2CO[C@H]1CN(C)C(=O)Oc1ccccc1,9,5,-4,13,12,-13,nt,nt,
CCC1CN1P(=O)(c1ccccc1)N1CC1CC (configuration not stated),18,3,-2,17,-6,-4,nt,nt,
